High-throughput results: PubChem BioAssay, several laboratories
tim10-1 inh – growth inhibitors of tim10-1 mutant yeast. S. cerevisiae tim10-1 ts strain growth, BacTiter-Glo, 24 h. inhibition, % at 20 µM. actives 2.2% (n = 330,000);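 active means inhibition of at least 40%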;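 further: mutant grown at 25 °C; 0% = DMSO wells with yeast and 100% = wells holding no yeast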
NLRP3 yeast inh – blocks the NALP3 inflammasome reconstituted in yeast. Yeast reconstituted NLRP3/ASC/caspase-1, beta-gal luminescence, 24 h. inhibition, % at 10 µM. actives 0.39% (n = 330,000). AID 2825;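 active means inhibition of 50% or more; inactive means inhibition below 50%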;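 further: plate controls were induced DMSO wells for no effect and uninduced yeast grown without galactose for full effect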
TIM10 inh – growth inhibitors of TIM10 yeast strain; S. cerevisiae TIM10 strain growth, BacTiter-Glo luminescence, 24 h; inhibition, % at 10 µM; actives 1.4% (n = 330,000);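 active means inhibition of 40% or more at the single tested concentration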;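 further: wild-type TIM10 isogenic control strain grown at permissive 25 °C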
NALP1 inh – NALP1 inhibition | AID 2071 | inhibition, % at 10 µM | actives 0.61% (n = 280,000) | S. cerevisiae NALP1/ASC/caspase-1 growth, X-gal OD620, 72 h; in the data active means inhibition mostly above about 24%, no sharp cut-off; inactive means mostly below about 32%
tim23-1 inh – growth inhibitors of tim23-1 mutant yeast; S. cerevisiae tim23-1 growth, BacTiter-Glo luminescence, 24 h; inhibition, % at 20 µM; actives 1.3% (n = 330,000); AID 463212;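 active means growth inhibition of the mutant yeast at or above 50%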;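 further: temperature-sensitive mutant grown at 25 °C; plate controls were DMSO-treated mutant yeast for no effect and medium wells lacking yeast for full effect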
SKKanGAS inh – SKKanGAS growth inhibition; S. pyogenes SKKanGAS, kanamycin growth, BacTiter-Glo, 6 h; inhibition, % at 7.5 µM; actives 1.3% (n = 300,000);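 active means mean replicate score, as percent of positive control median, at least 50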;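 further: strain carries kanamycin resistance gene driven by streptokinase promoter and grows in 40 µg/ml kanamycin; loss of luminescence reflects streptokinase promoter inhibition or plain growth inhibition; 0% = median of DMSO wells and 100% = positive control at its reference dose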
Active calls of the source: *; ? = inconclusive; nt = not tested or not shown; ! = not confirmed by another sample. This is a sample that favours compounds with a hit; in the whole collection about 4.9% have one here.

SMILES	tim10-1 inh	NLRP3 yeast inh	TIM10 inh	NALP1 inh	tim23-1 inh	SKKanGAS inh
CCOC(=O)c1sc(N2C(=O)C(O)=C(C(=O)c3ccco3)C2c2cccc([N+](=O)[O-])c2)nc1C (stereo unspecified)	nt	nt	nt	14	nt	65*
COc1ccc2nc(NC(=O)c3ccccc3[N+](=O)[O-])sc2c1	17	6	10	30*	39	-16
Cc1cc(C)c2ccc(N)nc2c1O	24	4	15	4	0	99*
O=C(CN1CCCC1)N/N=C/c1ccc(-c2cccc(Cl)c2)o1	-14	2	3	32*	0	-1
CCc1ccc(OCC(=O)NNC(=S)NC(=O)C2CCCCC2)c(Br)c1	21	33	13	1	4	90*
Cc1cc(/C=C2\SC(=Nc3ccc(F)cc3)NC2=O)c(C)n1-c1ccc(S(N)(=O)=O)cc1	7	3	-8	-9	18	61*
O=C(CCNC(=O)c1ccccc1Cl)Nc1cccc(S(=O)(=O)N2CCOCC2)c1	3	12	5	nt	-18	nt
NC(=O)c1ccccc1NC(=O)/C=C/c1ccc(Cl)cc1	18	22	10	34	9	-12
Cc1oc2ccc(O)cc2c1C(=O)c1ccc(Cl)cc1	31	2	5	18	23	-1
COc1ccccc1-c1cc(=O)c2c(O)ccc([N+](=O)[O-])c2o1	-29	27	-2	1	17	70*
Cc1ccc(OCC(=O)NNC(=S)NC(=O)c2ccc(Br)o2)c(C)c1	18	27	-4	9	15	93*
CCOC(=O)N1CCC(NS(=O)(=O)c2ccc(C#N)cc2)CC1	-7	0	-2	-18	-13	10
CCN(Cc1ccccc1)S(=O)(=O)c1ccc(C(=O)Nc2nnc(C3CC3)o2)cc1	23	10	0	21	17	98*
COc1cccc(N=Nc2c(C)[nH]n(-c3ccccc3)c2=O)c1	-15	33	-3	-3	17	2
CN(Cc1cnc2nc(N)nc(N)c2n1)c1ccc(C(=O)N[C@@H](CCC(=O)O)C(=O)O)cc1	-9	15	3	nt	-8	89*
O=C(NCc1ccc2c(c1)OCO2)Nc1ccc(F)cc1	-12	27	-3	11	-6	?
COc1ccc(NC(=O)c2ccc(Br)o2)cc1	-9	22	4	28	16	-3
C/C(CCc1ccccc1)=N\NC(=S)NCCc1ccccc1	27	28	4	9	30	7
COc1ccc(NC(=O)C2CCN(c3nc(C)cc(C)n3)CC2)cc1	15	-2	9	-9	3	3
O=C(COc1ccc(Cl)cc1Cl)NNC(=S)NC(=O)c1ccco1	17	37	35	nt	12	95*
CC(=O)c1c[nH]c(C(=O)Nc2ccc(N3CCCCCC3)cc2)c1	-8	11	-2	nt	-8	nt
O=C(COC(=O)/C=C/c1ccccc1)NCCNC(=O)COC(=O)/C=C/c1ccccc1	12	3	8	nt	16	0
COc1ccccc1NS(=O)(=O)CC12CCC(CC1=O)C2(C)C (stereo unspecified)	8	1	8	42*	4	-3
O=C(COc1cccc2cccnc12)N/N=C/c1ccccc1O	8	8	8	-4	-2	99*
CCCCCCCCCC(=O)NNC(=O)c1c(O)c2ccccc2n(CCC)c1=O	-24	2	6	-10	38	101*
SMILES	tim10-1 inh	NLRP3 yeast inh	TIM10 inh	NALP1 inh	tim23-1 inh	SKKanGAS inh
COCc1[nH]nc2c1C(c1ccsc1)C(C#N)=C(N)O2 (stereo unspecified)	22	21	13	12	15	1
O=C(c1ccccc1Cl)N1CCN(Cc2ccc3c(c2)OCO3)CC1	-15	8	-2	11	0	-2
Cc1ccc(C(=O)/C=C\C(=O)c2ccc(C)cc2)cc1	nt	nt	nt	66	nt	56*
Cc1cc(C)cc(OCC(=O)NNC(=S)NC(=O)C2CC2)c1	23	31	-13	2	14	87*
COc1ccc(Oc2nc(C(F)(F)F)nc3ccccc23)cc1	24	23	13	26	36	52*
CC(=O)Nc1nc2ccc(Br)cc2s1	21	0	10	29*	20	-9
CC(NC(=O)CCC1COc2ccccc2O1)c1ccccc1 (stereo unspecified)	11	20	-11	42*	14	3
O=C(Nc1ccccc1)Nc1ccccc1NS(=O)(=O)c1cccs1	5	-5	1	24	7	-4
CNc1nnc(Sc2ncccc2[N+](=O)[O-])s1	-27	0	-29	16	-16	0
CCOC(=O)C1=C(C)NC(=O)NC1c1ccc(-c2ccc(Cl)cc2)o1 (stereo unspecified)	16	7	13	1	16	-3
CC(=O)NC12CC3CC(C1)CC(C(=O)N(C)CC(=O)Nc1cccc(F)c1)(C3)C2	9	3	9	nt	-6	nt
Cc1ccc2sc(NNC(=O)c3cc(=O)c4ccccc4o3)nc2c1C	-39	20	-162	18	-13	86*
CCCCNc1nc2c(c(=O)n(Cc3ccccc3)c(=O)n2C)n1C	15	12	21	13	25	9
Nc1nc(Nc2cccc(Cl)c2)nc(NCc2ccco2)c1[N+](=O)[O-]	11	18	18	4	17	75*
CCCCCC(=O)NC(=S)NC1C2CC3CC(C2)CC1C3 (stereo unspecified)	31	27	38	-40	40	83*
CCOC(=O)N1CCN(c2c(NCCCN(CC)CC)c(=O)c2=O)CC1	2	12	9	45*	-20	10
CCOC(=O)N1CCN(C(=O)/C=C/c2c(C)nn(-c3ccc(F)cc3)c2Cl)CC1	nt	nt	nt	-10	nt	7
O=C(c1cc(-c2cccs2)nc2ccccc12)N1CCN(c2ccccc2O)CC1	12	0	15	-10	43	68*
Nc1nc2nccc(-c3ccc(Cl)cc3)n2n1	-6	34	25	36*	17	nt
CCN1CCN(c2ccc(S(=O)(=O)N3CCCCC3)cc2NC(=O)c2ccc([N+](=O)[O-])s2)CC1	3	30	0	nt	20	-2
Cc1c(C(=O)Nc2nc3ccccc3[nH]2)oc2ccc(Br)cc12	8	-11	8	5	13	79*
